Results as given in PubChem BioAssay (NCI).
Several values for one entry are separate records, joined by “and”; a condition that tells them apart may be missing. Equal values may be shown once. The panel holds about 79,000 compounds, 15% with a hit somewhere; the sample as a whole holds those more often. Values without a mark were called inactive. Activity calls are given as the source filed them. Rule as the data show it: active = growth inhibition above about 70%; inactive = the rest.

Assay: NCI Yeast Anticancer Drug Screen. Data for the bub3 strain (AID 167)
Details: S. cerevisiae bub3 mutant strain, stronger effect = higher value
Description: Growth inhibition of yeast strains with defined genetic alterations is measured as a screen for potential anti-cancer activity. Selected strains with alterations in DNA damage repair or cell cycle control were exposed to compounds and growth inhibition was measured relative to vehicle treated controls. The strain used in this assay is bub3

[1] = at 5.0 µM (retest, dose inferred, filed as 0.5)
[2] = at 50.0 µM (retest, dose inferred, filed as 5.0)

SMILES: CCCCCCC(CCl)c1sc(-c2csc(CCNC(=O)OC(C)(C)C)n2)nc1C(=O)OC (stereo not given)
- growth inhibition (at 1.2 µM): -1%
- growth inhibition (at 3.7 µM): 0%
- growth inhibition [1]: -21%
- growth inhibition (at 11.0 µM): 2%
- growth inhibition (at 33.0 µM): 8%
- growth inhibition [2]: 47%
- growth inhibition (at 50.0 µM): 9.85%
- growth inhibition (at 100.0 µM): 94% (active)

SMILES: CCOC(=O)/C=C1\CCCn2c1ncc(C(=O)OCC)c2=O
- growth inhibition (at 1.2 µM): 2%
- growth inhibition (at 3.7 µM): 0%
- growth inhibition [1]: -13%
- growth inhibition (at 11.0 µM): 4%
- growth inhibition (at 33.0 µM): 10%
- growth inhibition [2]: 94% (active)
- growth inhibition (at 50.0 µM): 59.5%
- growth inhibition (at 100.0 µM): 28%

SMILES: O=c1oc(C(C(F)(F)F)C(F)(F)F)nc2ccccc12
- growth inhibition (at 1.2 µM): 3%
- growth inhibition (at 3.7 µM): 13%
- growth inhibition [1]: -27%
- growth inhibition (at 11.0 µM): 20%
- growth inhibition (at 33.0 µM): -5%
- growth inhibition [2]: -6%
- growth inhibition (at 50.0 µM): 16.6%
- growth inhibition (at 100.0 µM): 15%

SMILES: CN(C)c1ccc(C(c2ccc(Cl)cc2)c2ccc(N(C)C)cc2)cc1
- growth inhibition (at 1.2 µM): 80% (active)
- growth inhibition (at 3.7 µM): 98% (active)
- growth inhibition [1]: 93% (active) and 99% (active)
- growth inhibition (at 11.0 µM): 97% (active)
- growth inhibition (at 33.0 µM): 93% (active)
- growth inhibition [2]: 91% (active) and 99% (active)
- growth inhibition (at 50.0 µM): 94.4% (active) and 91.3% (active)
- growth inhibition (at 100.0 µM): 80% (active)

SMILES: CCOC(=O)/C(O)=C(/C=N/C(=S)Nc1c(CC)cccc1CC)C(=O)OCC
- growth inhibition (at 1.2 µM): -9%
- growth inhibition (at 3.7 µM): -10%
- growth inhibition [1]: -20%
- growth inhibition (at 11.0 µM): -5%
- growth inhibition (at 33.0 µM): 12%
- growth inhibition [2]: 49%
- growth inhibition (at 50.0 µM): 67%
- growth inhibition (at 100.0 µM): 31%
